Experimental data: PubChem BioAssay AID1159580 (chemical genetic matrix, 2015)
Among all 5,500 compounds or so, about 2,000 (36%) were called active. Roughly 18% stayed inconclusive and do not appear here. Cut-off read from the data, not from the text of the source: active = normalized growth mostly below about 0.91 (no sharp cut-off); inconclusive = no clear call, values can overlap the other calls; inactive = mostly above about 0.92. The list shows a part of the results.

Experiment: chemical genetic growth profiling, strain panel (AID 1159580);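 note: tested at 20 µM; growth read once vehicle control cultures reached saturation at 30 °C; 1 = growth at the plate median or of vehicle wells; lower values mean less growth of the strain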
Conditions: S. cerevisiae deletion strains, growth OD

Measured: normalized growth

CC(=O)OC1CC23CC24CCC(OC2OCC(O)C(O)C2O)C(C)(C)C4CCC3C2(C)CC3OC4(CC(C)C3C12C)OC(O)C1(C)OC41 (stereo unspecified)
inactive: locus YAL021C, strain ccr4, hits give low values 0.995 | locus YAL026C, strain drs2, hits give low values 1.01 | locus YAL030W, strain snc1, hits give low values 1 | locus YBL061C, strain skt5, hits give low values 1.01 | locus YBR009C, strain hhf1, hits give low values 0.988 | locus YBR023C, strain chs3, hits give low values 1 | locus YBR171W, strain sec66, hits give low values 1.02 | locus YBR231C, strain swc5, hits give low values 1.03 | locus YBR279W, strain paf1, hits give low values 1 | locus YCL011C, strain gbp2, hits give low values 1.01 | locus YCL016C, strain dcc1, hits give low values 0.998 | locus YCL069W, strain vba3, hits give low values 1.01 | locus YCR088W, strain abp1, hits give low values 1.01 | locus YDL005C, strain med2, hits give low values 1.02 | locus YDL040C, strain nat1, hits give low values 1 | locus YDR001C, strain nth1, hits give low values 1 | locus YDR069C, strain doa4, hits give low values 1.01 | locus YDR137W, strain rgp1, hits give low values 0.99 | locus YDR159W, strain sac3, hits give low values 1.04 | locus YDR195W, strain ref2 1 | locus YDR297W, strain sur2, hits give low values 1.01 | locus YDR334W, strain swr1, hits give low values 1.01 | locus YDR335W, strain msn5, hits give low values 1.01 | locus YDR392W, strain spt3, hits give low values 0.936 | locus YEL003W, strain gim4, hits give low values 1.01 | locus YEL037C, strain rad23, hits give low values 1 | locus YEL061C, strain CIN8 (second series), hits give low values 1.01 | locus YER015W, strain faa2, hits give low values 1.02 | locus YER016W, strain bim1, hits give low values 1.01 | locus YER111C, strain swi4, hits give low values 0.999 | locus YER155C, strain BEM2 (second series), hits give low values 1.07 | locus YFR010W, strain ubp6, hits give low values 1.03 | locus YGL167C, strain pmr1, hits give low values 0.996 | locus YGL173C, strain kem1, hits give low values 1.01 | locus YGL227W, strain vid30, hits give low values 1.01 | locus YGL240W, strain doc1, hits give low values 1.04 | locus YGL253W, strain hxk2, hits give low values 1 | locus YHR013C, strain ard1, hits give low values 0.998 | locus YHR027C, strain rpn1, hits give low values 1 | locus YHR142W, strain chs7, hits give low values 0.978 | locus YJL092W, strain hpr5, hits give low values 1.02 | locus YJL095W, strain BCK1 (second series), hits give low values 1.01 | locus YJL115W, strain asf1, hits give low values 1.01 | locus YJL129C, strain trk1, hits give low values 1 | locus YJL154C, strain vps35, hits give low values 1.01 | locus YJL164C, strain tpk1, hits give low values 0.972 | locus YJL166W, strain qcr8, hits give low values 1.01 | locus YJL187C, strain SWE1, hits give low values 0.996 | locus YKL160W, strain elf1, hits give low values 0.998 | locus YKR026C, strain gcn3, hits give low values 1.01 | locus YKR091W, strain srl3, hits give low values 1 | locus YLL001W, strain dnm1, hits give low values 1.01 | locus YLL026W, hits give low values 1.02 | locus YLL041C, strain sdh2, hits give low values 0.997 | locus YLR027C, strain aat2, hits give low values 0.997 | locus YLR221C, strain rsa3, hits give low values 1.04 | locus YLR258W, strain gsy2, hits give low values 1 | locus YLR262C, strain YPT6 (second series), hits give low values 1.02 | locus YLR320W, strain mms22, hits give low values 1.04 | locus YLR342W, strain FKS1, hits give low values 1 | locus YLR357W, strain rsc2, hits give low values 1.05 | locus YLR370C, strain arc18, hits give low values 1.01 | locus YLR384C, strain iki3, hits give low values 0.998 | locus YML120C, strain ndi1, hits give low values 0.98 | locus YMR058W, strain fet3, hits give low values 1.03 | locus YMR125W, strain sto1, hits give low values 0.985 | locus YMR129W, hits give low values 1 | locus YMR205C, strain PFK2, hits give low values 0.994 | locus YMR231W, strain pep5, hits give low values 1.01 | locus YNL071W, strain lat1, hits give low values 0.999 | locus YNL209W, strain ssb2, hits give low values 0.987 | locus YNL248C, strain rpa49, hits give low values 1.07 | locus YNL322C, strain KRE1 (second series), hits give low values 1.01 | locus YNR049C, strain mso1, hits give low values 1.02 | locus YOR001W, strain rrp6, hits give low values 1.04 | locus YOR070C, strain gyp1, hits give low values 1.02 | locus YOR080W, strain dia2, hits give low values 1 | locus YOR083W, strain WHI5, hits give low values 0.993 | locus YOR106W, strain vam3, hits give low values 0.975 | locus YOR265W, strain rbl2, hits give low values 1 | locus YOR270C, strain vph1, hits give low values 0.906 | locus YOR290C, strain snf2, hits give low values 0.959 | locus YPL051W, strain arl3, hits give low values 1.03 | locus YPL078C, strain atp4, hits give low values 0.963 | locus YPL106C, strain sse1, hits give low values 1.02 | locus YPL240C, strain hsp82, hits give low values 1.02
